This is a sample that favours compounds with a hit; in the whole collection about 12% have one here.
Pf growth 96h = inhibits malaria parasite growth, 96 h | P. falciparum luciferase reporter growth, 96 h | Potency, µM (series often up to 28.7 µM), inactives show at the top dose activity change, negative = inhibition, usual class: inhibitors | 320,000 compounds, 6.9% hits; also: % is scaled to controls: 0 for no effect and ±100 for the full control effect
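Compounds incubated with erythrocytes infected by luciferase-expressing P. falciparum (2% hematocrit, 0.05% parasitemia final) for 96 hours, 37 C in 5% CO2. Growth inhibition scored as decreased luciferase luminescence.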
AmpC detergent = blocks E. coli AmpC beta-lactamase in detergent assay; 370,000 compounds, 0.041% hits; AmpC hydrolysis of nitrocefin, absorbance 480 nm, 0.01% Triton; AID 485294; Potency, µM (highest dose often 114 µM), without a hit: at the highest dose activity change, negative = inhibition, hits mostly inhibitors;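 also: 0% = no-compound wells and -100% = no-enzyme wells; nearly all actives have a fitted effect of over 25% in size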
Target sequence (P00811 whole entry, looked up): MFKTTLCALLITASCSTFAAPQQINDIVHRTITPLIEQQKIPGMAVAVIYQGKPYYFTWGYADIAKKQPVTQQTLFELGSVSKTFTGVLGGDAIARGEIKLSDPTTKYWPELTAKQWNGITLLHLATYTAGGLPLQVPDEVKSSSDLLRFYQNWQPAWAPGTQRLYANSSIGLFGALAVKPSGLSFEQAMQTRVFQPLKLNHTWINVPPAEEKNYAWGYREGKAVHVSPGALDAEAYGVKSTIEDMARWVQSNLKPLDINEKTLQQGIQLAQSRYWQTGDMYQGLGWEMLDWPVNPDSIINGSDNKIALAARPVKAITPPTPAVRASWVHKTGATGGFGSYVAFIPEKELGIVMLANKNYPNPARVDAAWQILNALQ
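AmpC (5.3 nM in the dispensed reagent) in 20 mM phosphate pH 7.0 with 0.01% (detergent screen) or 0.0001% Triton X-100 was preincubated with compounds for 15 min at room temperature. Nitrocefin was then added from an 800 uM solution, and hydrolysis was followed at 480 nm.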
SARS PLP yeast = inhibitors of SARS-CoV papain-like protease in yeast; S. cerevisiae expressing SARS-CoV PLpro, growth rescue; Potency, µM (doses to about 32.9 µM), without a hit: at the highest dose activity, positive = growth rescue, hits mostly activators; 330,000 compounds, 0.19% hits; AID 485353; calls by dose curve; also: 0% is about no effect; nearly all actives have a fitted effect of over 55% in size
AmpC no deterg = inhibitors of E. coli AmpC beta-lactamase without detergent; P00811; AmpC nitrocefin hydrolysis, absorbance 480 nm, 0.0001% Triton; Potency, µM (highest dose often 57.1 µM), without a hit: at the top dose activity change, negative = inhibition, hits mostly inhibitors; 330,000 compounds, 0.52% hits; AID 485341;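 also: plate controls were no compound for no effect and no enzyme for full effect; nearly all actives have a fitted effect of over 20% in size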
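20 mM phosphate pH 7.0 + 0.01% (detergent screen) or 0.0001% Triton X-100; 5.3 nM AmpC reagent; cpd preinc 15 min RT; nitrocefin (800 uM stock) to start; A480 q20 s × 4 min; Activity was normalised to no-enzyme and no-compound control wells.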
Sm TGR block = blocks Schistosoma mansoni thioredoxin glutathione reductase; purified TGR, DTNB reduction, TNB absorbance 405 nm; Potency, µM (series often up to 114 µM), inactives show top-dose activity change, negative = inhibition, hits mostly inhibitors; 360,000 compounds, 3% hits; also: % is scaled to controls: 0 for no effect and ±100 for the full control effect; nearly all actives have a fitted effect of over 60% in size
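First, TGR (20 nM dispensed) and NADPH were mixed with compound. Second, a 15 min room-temperature incubation followed. Third, further NADPH and then DTNB were added to start the reaction. Finally, TNB absorbance was monitored kinetically.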
Pf growth 48h = P. falciparum growth inhibition at 48 hours (one generation); AID 504832; Potency, µM (series often up to 28.7 µM), for the others: at the highest dose activity change, negative = inhibition, hits mostly inhibitors; 310,000 compounds, 5.9% hits; P. falciparum luciferase growth in erythrocytes, 48 h; also: % is scaled to controls: 0 for no effect and ±100 for the full control effect
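Read-out is firefly luciferase luminescence from an integrated reporter in P. falciparum, so falling signal marks reduced parasite growth. Infected erythrocytes were at 2% hematocrit and 0.1% parasitemia (final) in Albumax-supplemented RPMI 1640.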
Active calls of the source: *; [ ] = dose if it differs, or a comment. Unless noted, calls follow the shape of the dose curve; as a rule, active = well fitted curve in the direction sought with a large enough effect; inconclusive = small, poorly fitted or top-dose-only effect, or another doubt; inactive = no such curve, though single readings can be large; an effect the other way counts as inactive or inconclusive. Potency is read from the fitted curve at half-maximal effect.

COc1ccccc1-c1ccc(SCc2cccc(C)c2)nn1 was read as Pf growth 96h 11.7µM*, AmpC detergent 5.5%, SARS PLP yeast -2.8%, AmpC no deterg -20.3%, Sm TGR block 4.3% and Pf growth 48h 10.4µM*.
Screening CC(C)OC(=O)C(=O)NNc1ccccc1 returned Pf growth 96h -18.9%, AmpC detergent -6.1%, SARS PLP yeast -14.9%, AmpC no deterg 6.0%, Sm TGR block -7.7% and Pf growth 48h inconclusive.
For O=C(/C=C/c1ccco1)N(c1ccccn1)c1ccccn1 the results were Pf growth 96h -0.3%, AmpC detergent inconclusive, SARS PLP yeast -1.0%, AmpC no deterg -17.9%[11.4 µM], Sm TGR block 31.6µM* and Pf growth 48h -7.7%.
`CCOC(=O)c1sc2c(c1C)c(=O)n(CCO)c(=O)n2Cc1ccccc1` gave Pf growth 96h inconclusive, AmpC detergent 0.5%, SARS PLP yeast 0.3%, AmpC no deterg 30.3%, Sm TGR block -3.9% and Pf growth 48h inconclusive.
Screening Cc1cc(C(C)(C)C)ccc1OCC(=O)N/N=C\c1c(C)n(C)n(-c2ccccc2)c1=O returned Pf growth 96h -24.3%, AmpC detergent 2.1%, SARS PLP yeast 0.9%, AmpC no deterg 44.0%, Sm TGR block -7.3% and Pf growth 48h 17.7%.
CCc1cc(=O)oc2c(CNCc3c(F)cccc3Cl)c(O)ccc12 was read as Pf growth 96h inconclusive, AmpC detergent 1.2%, SARS PLP yeast -0.1%, AmpC no deterg -23.6%, Sm TGR block -8.3% and Pf growth 48h 9.28µM*.
For CC1=C(CC(=O)c2ccccc2)C(=O)c2ccccc2C1=O the results were Pf growth 96h 0.828µM*, AmpC detergent 1.3%, SARS PLP yeast -7.6%, AmpC no deterg -21.1%, Sm TGR block inconclusive and Pf growth 48h 0.738µM*.
`CC(=O)Cc1nsc(NC(=O)c2ccco2)n1` gave AmpC detergent -11.5%, SARS PLP yeast -2.8%, AmpC no deterg -14.1%, Sm TGR block 44.7µM* and Pf growth 48h 4.4%.
`Cc1ccc(NC(=O)c2cc3c(-c4ccccc4)nn(-c4ccccc4)c3s2)cc1` gave AmpC detergent -14.6% and Sm TGR block -2.4%.
CC(C)OC(=O)c1ccc(OC(=O)c2cccnc2)cc1 was read as AmpC detergent 1.2%, SARS PLP yeast -5.9%, AmpC no deterg 26.1%, Sm TGR block -0.5% and Pf growth 48h 20.6%.
`COc1cccc(-n2cc(C(=O)Nc3cc(OC)c(OC)c(OC)c3)c3ccccc3c2=O)c1` gave AmpC detergent -1.5% and Sm TGR block 8.7%.
CC1=NN(C(C#N)c2ccccc2C)C(c2ccccc2)C1 (centres undefined) was read as Pf growth 96h 0.0%, AmpC detergent -2.2%, SARS PLP yeast 1.6%, AmpC no deterg -6.7%, Sm TGR block 23.5% and Pf growth 48h 8.4%.
`Cc1ccnc2nc(C(=O)Nc3cc(Cl)ccc3N3CCOCC3)nn12` gave Pf growth 96h 0.233µM*, AmpC detergent 1.0%, SARS PLP yeast -15.9%, AmpC no deterg 1.0%, Sm TGR block 10.4% and Pf growth 48h 0.147µM*.
O=C(c1ccncc1)c1nccn1-c1ccccn1 was read as Pf growth 96h 13.1µM*, AmpC detergent inconclusive, SARS PLP yeast 4.9%, AmpC no deterg -4.4%, Sm TGR block -3.1% and Pf growth 48h -6.1%.
For Cc1cc(C)cc(C(=O)Nc2ccc(-c3nc4ncccc4o3)cc2)c1 the results were AmpC detergent 20.4% and Sm TGR block 5.9%.
For Cc1cc(C(=O)Nc2ccc(S(=O)(=O)N3CCOCC3)cc2)c(C)o1 the results were Pf growth 96h -1.4%, AmpC detergent -4.3%, SARS PLP yeast -0.9%, AmpC no deterg 2.4%, Sm TGR block -6.1% and Pf growth 48h -1.4%.
For O=C(NCCC1=CCCCC1)C(c1ccccc1)c1ccccc1 the results were Pf growth 96h inconclusive, AmpC detergent 0.7%, SARS PLP yeast 0.4%, AmpC no deterg -18.0%, Sm TGR block 2.8% and Pf growth 48h inconclusive.
For Cc1nc(SCC(=O)N2CCC(Cc3ccccc3)CC2)[nH]c(=O)c1C the results were Pf growth 96h inconclusive, AmpC detergent inconclusive, SARS PLP yeast 2.3%, AmpC no deterg -0.6%, Sm TGR block -14.0% and Pf growth 48h -15.7%.
`C=CCOc1ccc(/C=N/NC(=O)C(=O)Nc2ccccn2)cc1OC` gave Pf growth 96h 4.15µM*, AmpC detergent 2.4%, SARS PLP yeast -3.3%, AmpC no deterg 17.7%, Sm TGR block -2.3% and Pf growth 48h 6.6%.
Cc1cccc(N2CCN(C(=O)COc3ccc4c(C)cc(=O)oc4c3C)CC2)c1C was read as Pf growth 96h inconclusive, AmpC detergent 1.6%, SARS PLP yeast -7.5%, AmpC no deterg 65.2%, Sm TGR block 8.1% and Pf growth 48h 11.7µM*.
Screening CCOc1ccccc1NC(=O)CSC1=C(C#N)C(c2ccco2)C(C(=O)Nc2nc3ccccc3s2)=C(C)N1 (centres undefined) returned Pf growth 96h inconclusive, AmpC detergent 1.0%, SARS PLP yeast 8.2%, AmpC no deterg 5.01µM*, Sm TGR block -14.6% and Pf growth 48h 9.28µM*.
For CS(=O)(=O)CCC(C(=O)Nc1ccc2c(c1)OCO2)N1Cc2ccccc2C1=O (centres undefined) the results were Pf growth 96h -20.1%, AmpC detergent -4.9%, SARS PLP yeast -0.8%, AmpC no deterg 17.8%, Sm TGR block -34.4% and Pf growth 48h 35.8%.
Screening COc1ccc(C2C(=O)N(C3CCC(C)CC3)CC(=O)N2C2CCCCC2)cc1OC (centres undefined) returned AmpC detergent 7.1% and Sm TGR block 12.0%.
`O=C(NCc1ccc(F)cc1)c1cnc(N2CCOCC2)c2ccccc12` gave AmpC detergent 1.7% and Sm TGR block 14.2%.
